# According to PubChem BioAssay (NCI):
# Compounds without any hit were thinned out: in the full panel of roughly 83,000, 20% have a hit.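 Step 1: grow cells in 96-well plates. Step 2: add test compound at a single concentration. Step 3: incubate 48 h. Step 4: record percent growth.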 The source made the active and inactive calls. The calls were made as follows: active = growth percent below 10; inactive = the rest.
# System: CAKI-1 renal
# Assay: NCI-60 one-dose screen, 48 h (100 = growth as untreated, 0 = no growth, -100 = all killed)
# Settings: 10 µM
row,SMILES,growth
1,COc1cc2c(cc1OC)CN(CCCCOc1cc(O)c3c(=O)cc(-c4ccccc4)oc3c1)CC2,56.9% (inactive)
2,CCCn1c(=O)c2[nH]c(-c3ccc(OCc4nc5ccc(C#N)cc5[nH]4)cc3)nc2n(CCC)c1=O,89.6% (inactive)
3,O=c1[nH]c2ccc(Cl)cc2cc1CSc1ccc(Nc2nccc(-c3ccc4ccccc4c3)n2)cc1,97.1% (inactive)
4,CC(=O)NNc1ccc2nnc(-c3ccc(Br)cc3)n2n1,90.3% (inactive)
5,Cc1ccc(-c2nc3ccc(C(=O)N=Nc4c(O)[nH]c5ccc([N+](=O)[O-])cc45)cc3[nH]2)cc1,95.9% (inactive)
6,COc1cc(OC(F)(F)F)ccc1C(=O)Nc1sc2c(c1C#N)CCC(=O)C2,71.6% (inactive)
7,COc1ccc(CN2[C@@H](C(=O)NCc3ccc(C(=O)NO)cc3)Cc3c([nH]c4ccccc34)[C@@H]2C)cc1,39.5% (inactive)
8,O=C(c1ccc([N+](=O)[O-])c([N+](=O)[O-])c1O)n1[nH]c(=O)c2ccccc2c1=O,82.4% (inactive)
9,COc1ccc(-c2cc(-c3cc(C(=O)c4ccccc4)n4ccc(C)cc34)nc(N)c2C#N)cc1,69.9% (inactive)
10,NC(=Nc1ccc(OCCCCCCCCn2ccnn2)cc1)c1ccccc1,37.9% (inactive)
11,COc1ccc(C=CC(=O)c2ccc(-n3c(C)nc4c(cnn4-c4ccccc4)c3=O)cc2)cc1,75% (inactive)
12,CC1=N/C(=C\c2ccc(N(C)C)cc2)C(=O)N1CCc1ccc(S(N)(=O)=O)cc1,88.3% (inactive)
13,CC(C)(C)Nc1nc2cc(Cl)c(Cl)cc2nc1S(C)(=O)=O,53.2% (inactive)
14,CO[C@H]1CSS[C@@H]1Cn1nc(-c2ccc(Oc3ccccc3)cc2)c2c(N)ncnc21,11.3% (inactive)
15,CNC(=O)c1cc(-c2ccc(NC(=O)Nc3ccc(C)cc3)cc2)nc2cccnc12,92.8% (inactive)
16,COc1cccc(-c2ccc(/C=N/NC(=O)c3[nH]c4ccc(Br)cc4c3-c3ccccc3)o2)c1,26% (inactive)

# System: A498 renal
# Assay: as above
# Settings: 10 µM
row,SMILES,growth
1,O=C(CSc1ccc(-c2ccc(Cl)cc2)nn1)Nc1ccc(Cl)c(C(F)(F)F)c1,89.9% (inactive)
2,COc1cc(/C=N/NC(=O)c2ccc3nc(-c4ccc(Cl)cc4)[nH]c3c2)cc(OC)c1OC,-31.1% (active)
3,COc1cnc2c(c1)C(=O)c1c-2n(CCCNCCO)c(=O)c2cc(OC)c(OC)cc12,101% (inactive)
4,O=C(CSc1nnc(-c2c[nH]c3ccccc23)n1-c1ccccc1)Nc1ccc(C(=O)/C=C/c2cccc([N+](=O)[O-])c2)cc1,95.7% (inactive)
5,NC1=NC(c2ccccc2Cl)N=C(Nc2nn[nH]n2)N1 (stereo not drawn),104% (inactive)
6,O=C1NC(=NC23CC4CC(CC(C4)C2)C3)N/C1=C\c1ccc2ncccc2n1,-28.3% (active)
7,COc1cccc(/C=C2\N=C(C)N(CCc3ccc(S(N)(=O)=O)cc3)C2=O)c1,101% (inactive)
8,CC1(C)[C@@H](NCO)CC[C@]2(C)[C@H]3C(=O)C=C4[C@@H]5C[C@](C)(CO)CC[C@]5(C)CC[C@@]4(C)[C@]3(C)CC[C@@H]12,140% (inactive)
9,CN1CCN(Cc2ccc(NC(=O)c3cncc(C#Cc4cnc5ccc(N[C@H]6CCOC6)nn45)c3)cc2C(F)(F)F)CC1,-94.7% (active)
10,N#Cc1c(NC(=O)c2ccc(C(F)(F)F)cc2C(F)(F)F)sc2c1CCC(=O)C2,28.6% (inactive)
11,COc1ccccc1[C@H]1C(C(=O)c2ccc(O)cc2)C2(N[C@@H]1c1ccccc1)C(=O)Nc1ccc(Br)cc12 (stereo partly drawn),37.4% (inactive)
12,CN(CCF)c1ccc(/C=C/C(=O)c2ccc(N)cc2O)cc1,115% (inactive)
13,N#Cc1c(NC(=O)c2cccc(C(F)(F)F)c2)sc2c1CCC(O)=C2,69% (inactive)
14,O=C(CNc1nc(-c2ccccc2)cs1)Nc1cccc([N+](=O)[O-])c1,-88.1% (active)
15,O=C1Nc2cc(Cl)ccc2/C1=C/c1ccc(OCc2ccc(Br)cc2F)cc1,-46.4% (active)
16,CC1(C)CC[C@]2(C(=O)NCCCNCCCCNCCCN)CC[C@]3(C)C(=CC[C@@H]4[C@@]5(C)Cc6c([nH]c7ccccc67)C(C)(C)[C@@H]5CC[C@]43C)[C@H]2C1,147% (inactive)
17,COc1cc2c(cc1OC)CN(CCCCOc1cc(O)c3c(=O)cc(-c4ccccc4)oc3c1)CC2,127% (inactive)
18,CCCn1c(=O)c2[nH]c(-c3ccc(OCc4nc5ccc(C#N)cc5[nH]4)cc3)nc2n(CCC)c1=O,79.1% (inactive)
19,O=c1[nH]c2ccc(Cl)cc2cc1CSc1ccc(Nc2nccc(-c3ccc4ccccc4c3)n2)cc1,119% (inactive)

row,SMILES,growth
1,COc1cc(C2CC(c3ccc(C)cc3)=Nc3c(N)nc(N)nc3N2)ccc1Oc1nc(Nc2ccc(F)cc2)nc(N(C)C)n1 (stereo not drawn),96.5% (inactive)
2,COc1cc2c3c(n(CCCNC(C)C)c(=O)c2cc1OC)-c1nc2c(cc1C3=O)OCO2,81.9% (inactive)
3,CC(=O)NNc1ccc2nnc(-c3ccc(Br)cc3)n2n1,83.4% (inactive)
4,Cc1ccc(-c2nc3ccc(C(=O)N=Nc4c(O)[nH]c5ccc([N+](=O)[O-])cc45)cc3[nH]2)cc1,116% (inactive)
5,COc1cc(OC(F)(F)F)ccc1C(=O)Nc1sc2c(c1C#N)CCC(=O)C2,137% (inactive)
6,COc1ccc(CN2[C@@H](C(=O)NCc3ccc(C(=O)NO)cc3)Cc3c([nH]c4ccccc34)[C@@H]2C)cc1,-5.13% (active)
7,Cc1cccc2cc(-c3cc(-c4ccccc4)nc(=S)[nH]3)c(Cl)nc12,99% (inactive)
8,O=C(c1ccc([N+](=O)[O-])c([N+](=O)[O-])c1O)n1[nH]c(=O)c2ccccc2c1=O,133% (inactive)
9,COc1ccc(-c2cc(-c3cc(C(=O)c4ccccc4)n4ccc(C)cc34)nc(N)c2C#N)cc1,127% (inactive)
10,NC(=Nc1ccc(OCCCCCCCCn2ccnn2)cc1)c1ccccc1,98.1% (inactive)
11,COc1ccc(C=CC(=O)c2ccc(-n3c(C)nc4c(cnn4-c4ccccc4)c3=O)cc2)cc1,104% (inactive)
12,CCOC(=O)C1=C(N)N(c2ccc(Cl)cc2)C2=C(C(=O)CC(C)(C)C2)C1c1ccc(N2CCOCC2)cc1 (stereo not drawn),119% (inactive)
13,CC1=N/C(=C\c2ccc(N(C)C)cc2)C(=O)N1CCc1ccc(S(N)(=O)=O)cc1,102% (inactive)
14,CC(C)(C)Nc1nc2cc(Cl)c(Cl)cc2nc1S(C)(=O)=O,142% (inactive)
15,CO[C@H]1CSS[C@@H]1Cn1nc(-c2ccc(Oc3ccccc3)cc2)c2c(N)ncnc21,92.8% (inactive)
16,CNC(=O)c1cc(-c2ccc(NC(=O)Nc3ccc(C)cc3)cc2)nc2cccnc12,95.4% (inactive)
17,COc1cccc(-c2ccc(/C=N/NC(=O)c3[nH]c4ccc(Br)cc4c3-c3ccccc3)o2)c1,72.5% (inactive)
18,COc1ccc(-c2cc(-c3cc(C(=O)c4ccc(Br)cc4)n4ccc(C)cc34)nc(N)c2C#N)cc1,134% (inactive)
